# This excerpt belongs to a sample that is enriched for hits.
# Methyltransferases = Primary Screen for Target Class Profiling of Small Molecule Inhibitors of Methyltransferases; purified enzyme, MTase-Glo SAH luminescence; active compounds read low; 25,000 compounds, 3.9% hits; AID 1745853, 2022; calls only at 40 µM; call rule not given here
#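 Each enzyme was reacted with SAM and its substrate, with compounds tested once at 40 uM; SAH formed was read by MTase-Glo luminescence.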
# MTase-Glo counter = Counterscreen for Target Class Profiling of Small Molecule Inhibitors of Methyltransferases; shares compounds with Methyltransferases; MTase-Glo coupled enzymes, SAH conversion luminescence, no MTase; Potency, µM (doses to about 57.3 µM), usual class: inhibitors; 180 compounds, 6% hits; active = well fitted inhibition curve with a large enough effect; inconclusive = small, poorly fitted or top-dose-only effect
# A number is an active result; i = inactive; ? = inconclusive; + = active, no number.
SMILES,Methyltransferases,others
Clc1ccccc1CNc1nc2c(-c3ccccc3)nnn2c2ccccc12,i,
CCC(C)NC(=O)c1ccc2c(=O)n(C(C)C)c3nn(CC(=O)N(C)c4ccccc4)c(=O)n3c2c1 (configuration not stated),i,
O=C(NCCCCN1CCN(c2cccc(Cl)c2Cl)CC1)c1cc2ccccc2s1,i,
COc1ccc(CC(=O)Nc2ccc3ncnc(N4CCCC4)c3c2)c(Cl)c1,+,MTase-Glo counter=?
COc1ccc(NC(=O)COc2ccc(NC(=O)C3CC3)cn2)cc1,i,
Cc1cc(-c2cc3c(cn2)N(C)CCN(C)C3)ccn1,+,MTase-Glo counter=i
COc1ccc2c(c1)OCC(C(=O)NCc1noc(-c3ccco3)n1)C2 (configuration not stated),i,
CCCn1c(=O)c2ccccc2n2c(SCC(=O)Nc3ccc(C)cc3Cl)nnc12,i,
CN(Cc1ccccc1)C1(C(=O)NC2CCC(O)CC2)Cc2ccccc2C1 (configuration not stated),+,MTase-Glo counter=i
Cc1cc2c(cc3n2CC(C)(C(=O)NC2CCCCCC2)N(CCCOC(C)C)C3=O)o1 (configuration not stated),i,
CCOC(=O)c1cc2n(n1)CC(C)(C(=O)NCCC(C)C)N(c1ccccc1CC)C2=O (configuration not stated),i,
O=C(Nc1ccc2c(N3CCCC3)ncnc2c1)c1cc(F)ccc1Cl,+,MTase-Glo counter=i
O=C(Cn1ccc2cc(S(=O)(=O)N3CCCC3)ccc21)NCCc1ccc(Cl)cc1,i,
CCCn1c(=O)c2cc(Cl)ccc2n2c(SCC(=O)Nc3cccc(C)c3)nnc12,i,
Cn1c(=O)c2ccc(C(=O)NC3CCCCC3)cc2n2c(=O)n(CC(=O)Nc3cccc(F)c3)nc12,i,
COc1cccc(CNc2nc3c(S(=O)(=O)c4ccc(C)c(C)c4)nnn3c3ccccc23)c1,i,
COc1cccc(-c2cccc(C(=O)N3C[C@H](CO)C[C@H](CN(C)C)C3)c2)c1,+,MTase-Glo counter=i
O=C(Nc1ccc2ncnc(N3CCCCC3)c2c1)c1cc(F)ccc1F,+,MTase-Glo counter=5.4µM
Cc1ccccc1NC(=O)N1CCn2c(C)ccc2C1C(C)C (configuration not stated),i,
CCCn1c(=O)c2cc(Cl)ccc2n2c(=O)n(CC(=O)Nc3cccc(F)c3)nc12,i,
COc1ccc(C(=O)Cn2nc3n(Cc4ccccc4)c(=O)c4ccccc4n3c2=O)cc1,i,
Cc1ccc(CN2CC(=O)N(Cc3cccc(F)c3)c3ccccc3S2(=O)=O)cc1,i,
COc1cc([C@@H]2Nc3c(Cl)cccc3[C@@H]3C=CC[C@@H]32)cc(Br)c1OC,i,
FC(F)(F)c1ccnc(N2CC[C@H](c3nnc(-c4ccncc4)o3)C2)n1,+,MTase-Glo counter=i
COc1ccc(OC)c2c1cc1n2CC(C)(C(=O)NC2CCCCC2)N(Cc2ccc(C)cc2)C1=O (configuration not stated),i,
SMILES,Methyltransferases,others
CN1CCN(C)c2cnc(-c3cnn(Cc4ccccc4)c3)cc2C1,+,MTase-Glo counter=i
CC(C)c1ccc(-c2cc3n(n2)CC(C)(C(=O)NC2CCCCC2)N(C2CCCC2)C3=O)cc1 (configuration not stated),i,
CCN1C(=O)c2cc(C(=O)NCc3ccccc3)nn2CC1(C)C(=O)NC1CCCC1 (configuration not stated),i,
C=Cc1ccc(Cn2nc3n(CCC(C)C)c(=O)c4ccc(C(=O)NC5CCCC5)cc4n3c2=O)cc1,i,
CCc1cc2c(cc3n2CC(C)(C(=O)NC2CCCCCC2)N(CCN(CC)CC)C3=O)s1 (configuration not stated),i,
CCCn1c(=O)c2ccc(C(=O)NC3CCCCC3)cc2n2c(=O)n(CC(=O)c3ccc(C)cc3C)nc12,i,
CCCn1c(=O)c2cc(Cl)ccc2n2c(SCC(=O)NCc3ccccc3Cl)nnc12,i,
CCc1nc2cc(N3CCC(C(=O)NCc4cccnc4)CC3)cnc2nc1CC,i,
COc1ccc(N2CCN(S(=O)(=O)c3ccc4[nH]c(=O)[nH]c4c3)CC2)cc1,i,
O=C(CCn1ccc2cc(S(=O)(=O)N3CCCCC3)ccc21)NCc1cccnc1,i,
CN1C(=O)c2cc(C(=O)NCCc3ccc(Cl)cc3)nn2CC1(C)C(=O)NCc1ccccc1 (configuration not stated),i,
CC1CCC(NC(=O)C2(C)Cn3c(cc4sccc43)C(=O)N2C2CCCCC2)CC1 (configuration not stated),i,
CN1C(=O)c2cc(C(=O)NC3CCCCCC3)nn2CC1(C)C(=O)NC1CCCCCC1 (configuration not stated),i,
O=C(NCc1cccc(Cl)c1)c1ccc2oc(-c3cccnc3)nc2c1,i,
CCOc1ccc(C(=O)Cn2nc3n(CCC(C)C)c(=O)c4ccc(C(=O)NC(C)C)cc4n3c2=O)cc1,i,
COC(=O)c1ncn2c1C(=O)N(c1ccc3c(c1)OCO3)C(C)(C(=O)NCc1ccccc1)C2 (configuration not stated),i,
Cc1ccc(S(=O)(=O)c2nnn3c2nc(NCc2ccccc2)c2ccccc23)cc1C,i,
COc1ccc(CCNC(=O)Cn2ccc3cc(S(=O)(=O)N4CCCCC4)ccc32)c(OC)c1,i,
CCCn1c(=O)c2ccc(C(=O)NC3CCCC3)cc2n2c(=O)n(CC(=O)Nc3ccc(F)cc3)nc12,i,
COc1ccc2cc3n(c2c1)CC(C)(C(=O)NCC1CCCO1)N(CCc1ccc(Cl)cc1)C3=O (configuration not stated),i,
CCNc1ncc(CN2CCN(c3ccncc3)CC2)cn1,+,MTase-Glo counter=i
CCCc1nc2c3ccccc3n(CC(=O)N3CCN(c4ccccc4F)CC3)c(=O)n2n1,i,
COC(=O)c1ccc(OC)c(CN2CC(=O)N(Cc3ccc(F)cc3)c3ccccc3S2(=O)=O)c1,i,
Cc1ccc(Cn2c(=O)c3ccc(C(=O)NC(C)C)cc3n3c(=O)n(Cc4ccccc4)nc23)cc1,i,
CCC(C)NC(=O)Cn1nc2n(Cc3ccccc3)c(=O)c3ccc(C(=O)NC4CCCC4)cc3n2c1=O (configuration not stated),i,
SMILES,Methyltransferases,others
CCOc1c(CN(C)C(=O)Cn2cccc(OC)c2=O)cccc1OC,+,MTase-Glo counter=i
CC1CCCCN1CCNC(=O)CCCc1nnc2n3nc(-c4ccccc4)nc3c3ccccc3n12 (configuration not stated),i,
Cc1ccc(NC(=O)CSc2nnc3n(CCCOC(C)C)c(=O)c4ccccc4n23)cc1,i,
c1ccc(-c2[nH]nc3ncc(-c4cn[nH]c4)nc23)cc1,+,MTase-Glo counter=25µM
CNc1cc(C2CC(NC(=O)COc3ccc(Cl)cc3C)C2)nc(N)n1 (configuration not stated),+,MTase-Glo counter=2.7µM
O=C(NCCc1c[nH]c2ccc(Cl)cc12)c1cc2n(n1)CCCN(Cc1ccccc1)C2=O,i,
COc1ccc(Cn2c(=O)c3ccccc3n3c(-c4ccc(F)c(F)c4)nnc23)cc1,i,
CC1(C(=O)NC2CCCC2)Cn2c(nc3ccccc32)C(=O)N1Cc1ccccc1Cl (configuration not stated),i,
CC1(C(=O)Nc2ccccc2F)COCc2cnc(Nc3ccccc3)nc21 (configuration not stated),i,
Cc1ccc(CNC(=O)Cn2nc3n(C(C)C)c(=O)c4ccc(C(=O)NC5CCCC5)cc4n3c2=O)cc1,i,
Cc1cc(NC2CCCCC2)nc(-n2nc(C)cc2C)n1,i,
